Values joined by “and” are separate entries in the source; they are usually repeats but may differ in a detail not shown here. Equal entries are not always repeated. Records with an inconclusive call do not appear. More than one record can exist for a structure, and the calls need not agree. Active and inactive are the calls of the source. How the source made its calls, unless noted: active means hit-call score of the fitted dose curve at least 0.9, where 1 is the maximum; inconclusive means response in the unintended direction; inactive means score below 0.9.

Assay [1] can be described thus: TOX21_p53_BLA_p2_viability: Viability Assessment in the Tox21 HCT-116 p53 Agonism Beta-lactamase Assay, Phase 2 (AID 2283591).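 Further: compound exposure lasted 16 h at 37 °C; actives lower the ATP signal meaning cytotoxicity.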 The method in brief: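 Cytotoxicity readout: CellTiter-Glo ATP luminescence, 30 min at room temperature, after the beta-lactamase read. Cells were HCT116 exposed 16 h at 37C to compounds pin-transferred at 217-fold dilution from DMSO stocks.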

The target of assay [2] is Cellular tumor antigen p53 (Homo sapiens) (UniProt P04637). The assay is described as follows: TOX21_p53_BLA_p2_ratio: Tox21 HCT-116 p53 Agonism Beta-lactamase Assay, Ratio, Phase 2 (AID 2283592). The method in brief:
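Read-out is the blue/green (460/530 nm, 405 nm excitation) ratio after 2 h CCF4-AM loading, fitted as gain versus DMSO. Compounds, pinned at 217-fold dilution from DMSO stocks, stayed 16 h on HCT-116 beta-lactamase reporter cells seeded 5 h earlier.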

Assay [3] can be described thus: TOX21_p53_BLA_p3_viability: Viability Assessment in the Tox21 HCT-116 p53 Agonism Beta-lactamase Assay, Phase 3 (AID 2283593).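 Further: cells exposed to compound for 16 h before reading.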 The method in brief: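 Cellular ATP was quantified by CellTiter-Glo luminescence, read after 30 min at room temperature. Beforehand, HCT116 cells (4000/well) received compound 5 h post-seeding, 217-fold diluted from DMSO, then incubated 16 h at 37C.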

Assay [4] deals with Cellular tumor antigen p53 (Homo sapiens) (UniProt P04637). The assay is described as follows: TOX21_p53_BLA_p3_ratio: Tox21 HCT-116 p53 Agonism Beta-lactamase Assay, Ratio, Phase 3 (AID 2283596). The method in brief:
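Cells were seeded at 4000/well, rested 5 h at 37C, then dosed with DMSO compound solutions (217-fold dilution) for 16 h. CCF4-AM substrate was loaded for 2 h at room temperature, and the 460/530 nm emission ratio was fitted for gain of signal versus DMSO.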

The nature of assay [5]: TOX21_p53_BLA_p4_viability: Viability Assessment in the Tox21 HCT-116 p53 Agonism Beta-lactamase Assay, Phase 4 (AID 2283597).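 Further: hits lower the luminescence signal meaning cytotoxicity.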 The method in brief: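 Cytotoxicity as reduced cellular ATP (CellTiter-Glo luminescence, 30 min room temperature), measured in the same wells following the CCF4 FRET p53 reading. Human HCT-116 cells received compounds in DMSO (217-fold dilution) for 16 h.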

Assay [6] concerns the target Cellular tumor antigen p53 (Homo sapiens) (UniProt P04637). The assay is described as follows: TOX21_p53_BLA_p5_ratio: Tox21 HCT-116 p53 Agonism Beta-lactamase Assay, Ratio, Phase 5 (AID 2283599). The method in brief:
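Beta-lactamase reporter ratio (blue 460 nm over green 530 nm, 405 nm excitation) after 2 h CCF4-AM loading, in HCT-116 cells exposed 16 h at 37 C to compounds pinned at 217-fold dilution. Increases relative to DMSO baseline scored.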

Assay [7] is described as follows: TOX21_p53_BLA_p5_viability: Viability Assessment in the Tox21 HCT-116 p53 Agonism Beta-lactamase Assay, Phase 5 (AID 2283600). Summed up:
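Viability came from CellTiter-Glo ATP luminescence, read after 30 min at room temperature. Before this, HCT-116 p53-bla cells (4000/well) had 16 hours of compound exposure at 37C, with DMSO stocks diluted 217-fold on transfer.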

Assay [8] has as its target Cellular tumor antigen p53 (Homo sapiens) (UniProt P04637). The assay is described as follows: TOX21_p53_BLA_p4_ratio: Tox21 HCT-116 p53 Agonism Beta-lactamase Assay, Ratio, Phase 4 (AID 2283601). Summed up:
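Signal is the blue/green (460nm/530nm) ratio of cleaved versus uncleaved CCF4-AM substrate, read after 2 h substrate loading. Cells were HCT116 carrying the p53-responsive beta-lactamase reporter, dosed 16 h at 37C, 5% CO2; CellTiter-Glo measured in parallel.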

The nature of assay [9]: ACEA_AR_agonist_AUC_viability: ACEA Biosciences xCELLigence Real-Time Cell Analysis on Androgen Receptor Agonism for Viability (AID 2283775). Summed up: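 Viability endpoint from xCELLigence impedance in 22Rv1 prostate cells at 80 h. Eight-point series, 100 uM maximum final.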
Assay [10] is described as follows: CCTE_Padilla_ZF_144hpf_TERATOSCORE: (Legacy) CCTE's 144 Hour Post-fertilization zebrafish Assay Teratoscore, Padilla Lab (AID 2283679; active means hit-call score of the fitted dose curve at least 0.9, where 1 is the maximum; inactive means score below 0.9;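 further: zebrafish embryos with chorions exposed by immersion from 6-8 hpf to 5 dpf with daily renewal; teratogenicity score from eye scoring of death hatching and malformations at 144 hpf; higher score means more developmental defects relative to DMSO baseline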). Summed up: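 Larvae scored by eye at 144 hpf for death, hatching and malformations after a day in clean Hanks'. Before that, daily-renewed exposure at 80 uM (0.4% DMSO, 26C) from roughly 6-8 hpf through 5 dpf, 4 embryos per chemical.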

Assay [11] is described as follows: CEETOX_H295R_MTT_cell_viability: Viability Assessment in the CeeTox HT-H295R MTT Assay (AID 2283718; active means hit-call score of the fitted dose curve at least 0.9, where 1 is the maximum; inactive means score below 0.9). Summed up:
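MTT reduction (0.5 mg/ml, 4 h at 37 C; absorbance at 570 and 650 nm) gave viability as background-corrected percent change versus controls. H295R cells had 48 h forskolin (10 uM) prestimulation, then 48 h chemical exposure at 0.1% DMSO.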

The subject of assay [12] is Thyroperoxidase (TPO), gene 54314. The assay is described as follows: CCTE_Simmons_AUR_rTPO: CCTE's Amplex UltraRed Assay for Thyroperoxidase (TPO) Inhibition, Simmons Lab (AID 2283662).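 Further: potency for loss of signal meaning inhibition of peroxidase activity.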 The method in brief:
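Cell-free peroxidase activity assay using rat thyroid gland microsomes with excess H2O2 (300 uM) and 25 uM Amplex UltraRed. Compounds tested from 5 nM to 87.5 uM; fluorescence measured after 30 min at 37C, analysed relative to DMSO baseline.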

The nature of assay [13]: CCTE_Simmons_CellTiterGLO_HEK293T: Viability Assessment in CCTE's Assays for Thyroperoxidase (TPO) Inhibition, Simmons Lab (AID 2283665).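 Further: cells exposed to compound for 24 h before readout; actives reduce ATP signal below DMSO vehicle meaning cytotoxicity.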 The method in brief: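 Luminescent ATP readout (CellTiter-Glo, 20 min at room temperature) after 24 hr exposure of HEK293T cells to 5 nM–87.5 uM final compound; signal loss relative to DMSO vehicle indicated cytotoxicity; dichlone titrated as positive control.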

In assay [14] the target is Luciferin 4-monooxygenase (Photinus pyralis) (UniProt P08659). In words: CCTE_Simmons_QuantiLum_inhib_2: CCTE's Firefly Luciferase Inhibition Assay, Simmons Lab (AID 2283767). The method in brief:
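Cell-free QuantiLum luciferase, 5 ng/well; compounds 5 nM–87.5 uM final, 8 conc, 0.5% DMSO; 30 min, 37C, dark. Detection reagent (150 uM D-luciferin, 147 uM dATP, CoA, DTT, pH 7.8 final) injected per well, kinetic luminescence. Triplicate biological replicates.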

Sequence of Cellular tumor antigen p53 (Homo sapiens) (P04637 whole entry, looked up): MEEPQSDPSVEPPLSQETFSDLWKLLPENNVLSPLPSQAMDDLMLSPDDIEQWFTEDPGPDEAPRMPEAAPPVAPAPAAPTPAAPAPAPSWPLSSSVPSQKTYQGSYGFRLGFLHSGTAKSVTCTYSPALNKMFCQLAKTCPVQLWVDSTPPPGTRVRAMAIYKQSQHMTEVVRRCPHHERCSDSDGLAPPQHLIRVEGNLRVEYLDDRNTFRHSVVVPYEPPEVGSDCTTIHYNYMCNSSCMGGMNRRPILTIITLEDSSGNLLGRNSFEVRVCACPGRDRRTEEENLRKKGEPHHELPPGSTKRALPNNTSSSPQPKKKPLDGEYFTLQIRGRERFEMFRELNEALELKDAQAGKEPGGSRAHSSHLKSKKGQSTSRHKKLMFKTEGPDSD
Sequence of Luciferin 4-monooxygenase (Photinus pyralis) (P08659 whole entry, looked up): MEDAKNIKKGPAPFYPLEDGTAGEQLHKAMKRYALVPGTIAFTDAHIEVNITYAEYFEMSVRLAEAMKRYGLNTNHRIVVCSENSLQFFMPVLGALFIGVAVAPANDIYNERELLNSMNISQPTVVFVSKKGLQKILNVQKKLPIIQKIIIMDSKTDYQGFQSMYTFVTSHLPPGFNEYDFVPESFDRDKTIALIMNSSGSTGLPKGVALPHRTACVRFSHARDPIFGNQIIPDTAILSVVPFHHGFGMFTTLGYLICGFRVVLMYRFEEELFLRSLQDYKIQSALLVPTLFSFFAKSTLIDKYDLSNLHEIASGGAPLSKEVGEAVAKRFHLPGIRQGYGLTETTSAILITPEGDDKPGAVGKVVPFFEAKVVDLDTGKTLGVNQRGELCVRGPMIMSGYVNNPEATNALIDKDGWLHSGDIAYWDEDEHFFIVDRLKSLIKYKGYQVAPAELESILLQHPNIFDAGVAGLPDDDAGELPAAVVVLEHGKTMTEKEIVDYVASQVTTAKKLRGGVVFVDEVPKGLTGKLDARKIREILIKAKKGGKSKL

As to `CCCCCCCCCCC=CC#N`, the compound was classed as inactive in assay [1], in assay [2], in assay [3], in assay [4], in [5] and in [6]. For the same compound, the compound was called inactive in [7] and in assay [8].
As for `COC(=O)C1=C(C)NC(C)=C(C(=O)OCC(C)C)C1c1ccccc1[N+](=O)[O-]` (stereo not drawn), the compound was classed as inactive in assay [1], in [3], in assay [4], in [5], in assay [6] and in [7]. In addition, the AC50 in [2] is 18.4 µM (active); in assay [4], 23 µM (active); in assay [6], 20.6 µM (active); in assay [8], 33.2 µM (active) and 18.9 µM (active).
For `Nc1nc2ccccc2[nH]1`, the call in assay [1], in assay [2], in assay [3], in assay [4], in assay [5] and in assay [6] was inactive. Further, the compound was classed as inactive in assay [7] and in assay [8].
As for `C=CC(=O)NC(C)(C)CS(=O)(=O)O`, the compound was classed as inactive in assay [1], in assay [2], in [3], in assay [4], in assay [5] and in assay [6]. Moreover, the compound was called inactive in assay [7], in assay [8] and in assay [9].
Take `COCc1c(C(C)C)nc(C(C)C)c(/C=C/[C@@H](O)C[C@@H](O)CC(=O)O)c1-c1ccc(F)cc1`: the outcome in [1], in assay [2], in [3], in assay [4], in [5] and in [6] was inactive. Moreover, the call in assay [7], in [8] and in assay [11] was inactive. Besides, in assay [10], the AC50 is 78.1 nM (active) and 159 nM (active).
As for `C[Si](C)(CCCN)O[Si](C)(C)CCCN`, the call in assay [1], in [2], in [3], in assay [4], in assay [5] and in assay [6] was inactive. Also, in [8], the outcome was inactive.
With `CCCCC/C=C\C/C=C\CCCCCCCC(=O)OC`, the half-maximal activity concentration (AC50) in assay [1] is 66.2 µM (active); in assay [2] it was 74.7 µM (active); in assay [6] it was 73.3 µM (active); in assay [12], 43.8 µM (active); in assay [13], 58.4 µM (active). Moreover, the outcome in assay [1], in assay [2], in assay [3], in assay [4], in [5] and in [6] was inactive. The call in assay [7], in [8], in assay [14] and in assay [9] was inactive.
For `CC(C)C1=CC2=CC[C@@H]3[C@](C)(CCC[C@@]3(C)C(=O)O)[C@H]2CC1`, the AC50 in [1] was 58.9 µM (active). For the same compound, the outcome in assay [2], in assay [3], in [4], in assay [5], in assay [6] and in assay [7] was inactive.
For the compound `C[C@]12C=CC(=O)C=C1CC[C@@H]1[C@@H]2[C@@H](O)C[C@@]2(C)[C@H]1CC[C@]2(O)C(=O)CO`, the result in assay [1], in [2], in assay [3], in assay [4], in [5] and in assay [6] was inactive. For the same compound, the compound was called inactive in assay [7] and in [8].
Regarding `COc1cc(NC(=O)CC(C)=O)c(OC)cc1Cl`, the figures for the AC50 in assay [1] and in assay [5] were 18.8 µM (active) and 31 µM (active), respectively. Further, the result in [1], in [2], in assay [3], in assay [4], in assay [5] and in assay [6] was inactive. For the same compound, the call in assay [7] and in assay [8] was inactive.
Take `CCOC(=O)N1CCC(=C2c3ccc(Cl)cc3CCc3cccnc32)CC1`: the AC50 in assay [1] is 69.7 µM (active) and 36.8 µM (active); in assay [2], 36.5 µM (active) and 12.9 µM (active); in [3], 79.9 µM (active); in assay [4] it was 43.3 µM (active) and 22.4 µM (active); in [6], 49.6 µM (active); in [7] it was 75.4 µM (active). The compound was called inactive in [3], in assay [5], in [6], in assay [7] and in assay [8].

These data come from PubChem BioAssay (EPA / NIEHS).
